# Data from PubChem BioAssay (EPA / NIEHS).
# Inconclusive results are not listed. Calls of active or inactive are those of the source. How the source made its calls: active means hit-call score of the fitted dose curve at least 0.9, where 1 is the maximum; inconclusive means response in the unintended direction; inactive means score below 0.9.
# Assays:
# [1] = system: Thyroperoxidase (TPO), gene 445522; experiment: CCTE_Simmons_GUA_TPO: CCTE's Guaiacol Assay for Thyroperoxidase (TPO) Inhibition, Simmons Lab (AID 2283750)
# Procedure, shortened: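 Porcine thyroid microsomes (25 ug) in 200mM potassium phosphate, preincubated 30 s at 37C with compound (8 concentrations, 5 nM–87.5 uM) and 35mM guaiacol; 1mM H2O2 starts reaction. Absorbance change at 450nm over first 80 s; loss of signal versus DMSO, three replicates.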
# [2] = ACEA_AR_agonist_AUC_viability: ACEA Biosciences xCELLigence Real-Time Cell Analysis on Androgen Receptor Agonism for Viability (AID 2283775);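 on AC50: viability read 80 hours after compound addition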
# Procedure, shortened: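 Viability endpoint from xCELLigence impedance in 22Rv1 prostate cells at 80 h. Eight-point series, 100 uM maximum final.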
# [3] = ACEA_AR_antagonist_AUC_viability: ACEA Biosciences xCELLigence Real-Time Cell Analysis on Androgen Receptor Antagonism for Viability (AID 2283776);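 further: 22Rv1 human prostate cancer cells growing on impedance electrode plates; area under impedance growth curve at 80 h after dosing as viability; hits lower the growth signal relative to DMSO meaning cytotoxicity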
# Procedure, shortened: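 Viability endpoint from label-free cell-index monitoring: 22Rv1 cultures treated with an eight-point 1:4 dilution series starting at 100 uM final, AUC at 80 h fitted against DMSO.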
# [4] = biological target: Luciferin 4-monooxygenase (Photinus pyralis) (UniProt P08659); experiment: CCTE_Simmons_QuantiLum_inhib_2: CCTE's Firefly Luciferase Inhibition Assay, Simmons Lab (AID 2283767);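 on AC50: potency for inhibitors that lower luciferase luminescence relative to DMSO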
# Procedure, shortened: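 Eight-point titrations of each chemical, 5 nM–87.5 uM final in 0.5% DMSO, were run in three biological replicates against recombinant luciferase for 30 min at 37C. Bioluminescence signal loss, read on reagent injection, gave the inhibition endpoint.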
# [5] = ArunA_CellTiter_hNC: Viability Assessment in the ArunA Biomedical's Oris Neural Crest (hNC) Cell Migration Assay (AID 2283752)
# Procedure, shortened: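 Cytotoxicity endpoint run alongside the migration assay: neural crest cells on Matrigel, 60,000 per well, preincubated 16 h at 37C, treated 72 h; CellTiter Aqueous One signal loss relative to DMSO.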
# [6] = ArunA_CellTiter_hNP: Viability Assessment in the ArunA Biomedical's Oris Neural Crest (hNC) Cell Migration Assay (AID 2283753)
# Procedure, shortened: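 Viability read with CellTiter 96 Aqueous One after 72 h chemical exposure of human hNP1 neuroprogenitors, which were plated on Matrigel in LIF/bFGF medium 16 h beforehand. Endpoint fitted in positive direction relative to DMSO.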
# [7] = ArunA_Migration_hNP: ArunA Biomedical's Oris Neuroprogenitor (hNP) Cell Migration Assay (AID 2283754)
# Procedure, shortened: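 Readout is calcein-AM fluorescence (ex494/em517) of cells migrating into the detection zone, relative to DMSO. hNP1 cells (H9-derived) grown on Matrigel behind stoppers 16 h, then stoppers pulled and chemical applied 72 h; cytochalasin D as control.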
# [8] = ArunA_Migration_hNC: ArunA Biomedical's Oris Neural Crest (hNC) Cell Migration Assay (AID 2283755)
# Procedure, shortened: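 Calcein-AM fluorescence (ex494 nm/em 517 nm) in the stopper-defined detection zone quantifies migration of hNC cells after 72 h chemical exposure; 60,000 cells/well plated on Matrigel with LIF and bFGF, 16 h pre-incubation. DMSO baseline.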
# [9] = ArunA_NOG_NucleusCount: ArunA Biomedical's Neurite Outgrowth (NOG) Assay for Nucleus Count (AID 2283756)
# Procedure, shortened: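 Viable neuron count, from Hoechst nuclei passing size and intensity gates, imaged at 20x on differentiated H9-derived human neurons. Exposure lasted 48 h from seeding; activity was scored relative to DMSO.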
# [10] = ArunA_NOG_NeuriteLength: ArunA Biomedical's Neurite Outgrowth (NOG) Assay for Neurite Length (AID 2283757)
# Procedure, shortened: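 Total neurite length per neuron, from traced βIII-tubulin-labelled processes longer than 10 um on viable Hoechst-gated cells, was scored as decrease from DMSO. Cells were hESC (H9)-derived neurons given 48 h chemical exposure immediately after seeding.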
# [11] = ArunA_NOG_NeuritesPerNeuron: ArunA Biomedical's Neurite Outgrowth (NOG) Assay for Neurites Per Neuron (AID 2283758)
# Procedure, shortened: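 Differentiated human H9-derived neurons exposed to chemicals for 48 h from seeding, then stained with Hoechst and βIII-tubulin/DyLight 488. Automated imaging counted neurites (processes >10 um) per valid neuron; loss of signal versus DMSO scored.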
# [12] = system: chicken Androgen Receptor (AR), gene 422165; experiment: ATG_chAR_XSP1: Attagene TRANS-FACTORIAL Multi-Species (XSP1) HepG2 Assay for chicken Androgen Receptor (AR) (AID 2283768)
# Procedure, shortened: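 Reporter mRNA read by RT-PCR with fluorescent labelling and capillary electrophoresis 24 h after chemical dosing of transiently transfected HepG2 cells. Chicken AR-Gal4 chimera, partially stimulated with 3 nM 6-alpha-fluorotestosterone; activity fitted upward relative to DMSO.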
# [13] = system: zebrafish Androgen Receptor (AR), gene 100005148; experiment: ATG_zfAR_XSP1: Attagene TRANS-FACTORIAL Multi-Species (XSP1) HepG2 Assay for zebrafish Androgen Receptor (AR) (AID 2283771)
# Procedure, shortened: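 Gain-of-signal versus DMSO was measured as reporter transcripts quantified by RT-PCR, fluorescent labelling and capillary electrophoresis after 24 h chemical exposure. The cells were HepG2 expressing a chimeric zebrafish AR-GAL4, co-stimulated with 3 nM 6-alpha-fluorotestosterone.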
# [14] = system: zebrafish Estrogen Receptor (ESR2B), gene 317733; experiment: ATG_zfER2b_XSP1: Attagene TRANS-FACTORIAL Multi-Species (XSP1) HepG2 Assay for zebrafish Estrogen Receptor (ESR2B) (AID 2283773)
# Procedure, shortened: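 Medium contained 3 nM 6-alpha-fluorotestosterone. Reporter mRNA induction by exogenous zebrafish ER2b-Gal4 chimera was read 24 h post-dose in transiently transfected HepG2 cells, using RT-PCR, fluorescent labelling, HpaI digestion and capillary electrophoresis.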
# [15] = system: frog Estrogen Receptor (ESR2), gene 100174814; experiment: ATG_frER2_XSP1: Attagene TRANS-FACTORIAL Multi-Species (XSP1) HepG2 Assay for frog Estrogen Receptor (ESR2) (AID 2283774)
# Procedure, shortened: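 Reporter mRNA from a multiplexed TRANS system, measured by RT-PCR with fluorescent labelling and capillary electrophoresis, 24 hours after chemical exposure. Human HepG2 liver cells carried exogenous frog ER-Gal4 chimera; medium included 3 nM 6-alpha-fluorotestosterone; increases versus DMSO analysed.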
# [16] = system: frog Estrogen Receptor (ESR1), gene 398734; experiment: ATG_frER1_XSP1: Attagene TRANS-FACTORIAL Multi-Species (XSP1) HepG2 Assay for frog Estrogen Receptor (ESR1) (AID 2283777)
# Procedure, shortened: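 HepG2 cells transiently transfected with GAL4-UAS reporter units and frog ER–Gal4 chimera were dosed for 24 h with 3 nM 6-alpha-fluorotestosterone present. Reporter mRNA was measured by RT-PCR and capillary electrophoresis; gain of signal fitted versus DMSO.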
# [17] = system: zebrafish Estrogen Receptor (ESR2A), gene 317734; experiment: ATG_zfER2a_XSP1: Attagene TRANS-FACTORIAL Multi-Species (XSP1) HepG2 Assay for zebrafish Estrogen Receptor (ESR2A) (AID 2283778)
# Procedure, shortened: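 Reporter transcripts were quantified by RT-PCR, 6-FAM labelling, HpaI digestion and capillary electrophoresis after 24 h dosing. The cells were HepG2 transiently carrying a zebrafish ER2a–Gal4 construct plus multiplexed UAS reporters; medium contained 3 nM 6-alpha-fluorotestosterone.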
# [18] = biological target: zebrafish Estrogen Receptor (ESR1), esr1 (gene 259252) (UniProt P57717); experiment: ATG_zfER1_XSP1: Attagene TRANS-FACTORIAL Multi-Species (XSP1) HepG2 Assay for zebrafish Estrogen Receptor (ESR1) (AID 2283772)
# Procedure, shortened: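 HepG2 cells transiently transfected with a GAL4-UAS reporter and chimeric zebrafish ER-Gal4, dosed 24 h with 3 nM 6-alpha-fluorotestosterone present. Reporter mRNA measured by RT-PCR and capillary electrophoresis; gain of signal versus DMSO.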
# [19] = system: frog Androgen Receptor (AR), gene 399456; experiment: ATG_frAR_XSP1: Attagene TRANS-FACTORIAL Multi-Species (XSP1) HepG2 Assay for frog Androgen Receptor (AR) (AID 2283770)
# Chain of Luciferin 4-monooxygenase (Photinus pyralis) (P08659 whole entry, looked up): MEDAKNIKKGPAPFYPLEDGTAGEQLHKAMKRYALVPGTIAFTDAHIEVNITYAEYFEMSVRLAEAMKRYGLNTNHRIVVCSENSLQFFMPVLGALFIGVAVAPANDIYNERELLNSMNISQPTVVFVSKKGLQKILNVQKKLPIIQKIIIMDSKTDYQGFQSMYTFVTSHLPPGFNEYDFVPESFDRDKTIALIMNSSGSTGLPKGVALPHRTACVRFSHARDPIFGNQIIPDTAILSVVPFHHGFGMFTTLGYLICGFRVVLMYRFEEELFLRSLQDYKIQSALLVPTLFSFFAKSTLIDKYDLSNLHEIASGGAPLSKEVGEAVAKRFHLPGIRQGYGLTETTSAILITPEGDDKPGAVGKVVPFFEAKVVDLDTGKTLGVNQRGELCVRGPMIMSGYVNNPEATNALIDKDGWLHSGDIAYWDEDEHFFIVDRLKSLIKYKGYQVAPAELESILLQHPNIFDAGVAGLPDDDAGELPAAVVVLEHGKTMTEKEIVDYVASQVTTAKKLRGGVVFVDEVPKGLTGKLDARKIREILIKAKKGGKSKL
# Chain of zebrafish Estrogen Receptor (ESR1), esr1 (gene 259252) (P57717 whole entry, looked up, the tested form may be a part): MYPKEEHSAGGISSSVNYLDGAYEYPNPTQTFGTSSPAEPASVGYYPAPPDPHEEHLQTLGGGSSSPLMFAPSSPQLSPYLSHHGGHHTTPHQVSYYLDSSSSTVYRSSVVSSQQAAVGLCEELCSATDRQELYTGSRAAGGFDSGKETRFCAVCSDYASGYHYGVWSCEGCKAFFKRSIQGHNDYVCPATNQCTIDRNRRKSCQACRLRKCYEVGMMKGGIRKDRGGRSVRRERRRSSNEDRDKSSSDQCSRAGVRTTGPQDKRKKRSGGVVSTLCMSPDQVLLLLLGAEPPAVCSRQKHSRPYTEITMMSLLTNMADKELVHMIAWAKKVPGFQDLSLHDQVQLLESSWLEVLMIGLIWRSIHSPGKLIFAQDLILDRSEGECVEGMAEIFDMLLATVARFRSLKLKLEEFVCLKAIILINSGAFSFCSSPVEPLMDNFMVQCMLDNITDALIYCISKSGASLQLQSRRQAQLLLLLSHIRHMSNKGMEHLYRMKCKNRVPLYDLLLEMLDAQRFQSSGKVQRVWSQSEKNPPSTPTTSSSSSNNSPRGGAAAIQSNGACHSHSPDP
smiles,measurement,setting,value
COP(=S)(OC)SCN1C(=O)c2ccccc2C1=O,outcome,[1],inactive
same,AC50,[2],79.7 µM (active)
same,AC50,[3],64.7 µM (active)
CN(C)C(=O)Nc1ccc(Cl)cc1,outcome,[4],inactive
same,outcome,[2],inactive
same,AC50,[3],50 µM (active)
CCCCC(CC)COC(=O)c1ccc(C(=O)OCC(CC)CCCC)c(C(=O)OCC(CC)CCCC)c1 (stereo not drawn),outcome,[4],inactive
same,outcome,[3],inactive
COC(=O)c1ccccc1N,outcome,[4],inactive
Nc1ccc(Cc2ccc(N)cc2)cc1,AC50,[1],0.352 µM (active)
same,outcome,[4],inactive
same,outcome,[2],inactive
same,AC50,[3],28.1 µM (active)
Oc1ccc2ccc3cccc4ccc1c2c34,AC50,[5],14.7 µM (active)
same,AC50,[6],25.8 µM (active)
same,AC50,[7],50 µM (active)
same,AC50,[8],13.9 µM (active)
same,outcome,[9],inactive
same,outcome,[10],inactive
same,outcome,[11],inactive
same,AC50,[4],48 µM (active)
same,AC50,[2],83.3 µM (active)
same,AC50,[3],74.6 µM (active)
CCC(C)c1ccc(O)cc1 (stereo not drawn),outcome,[4],inactive
same,AC50,[2],50 µM (active)
same,AC50,[3],61.6 µM (active)
O=[N+]([O-])C(Br)(CO)CO,AC50,[2],29.5 µM (active)
same,AC50,[3],39 µM (active)
CN(C)c1ccccc1,AC50,[1],23.7 µM (active)
same,outcome,[4],inactive
same,outcome,[2],inactive
same,outcome,[3],inactive
[Cl-].[Cl-].[Hg+2],AC50,[1],389 µM (active)
same,AC50,[4],10.4 µM (active)
same,AC50,[2],4.59 µM (active)
same,AC50,[3],5.66 µM (active)
ClCCOCCCl,outcome,[2],inactive
Nc1ccc(Cl)cc1N,AC50,[4],9.28 µM (active)
same,AC50,[3],50 µM (active)
CCC[CH2][Sn]([Cl])([CH2]CCC)[CH2]CCC,AC50,[12],0.334 µM (active)
same,outcome,[13],inactive
same,outcome,[14],inactive
same,AC50,[15],0.528 µM (active)
same,AC50,[2],0.567 µM (active)
same,AC50,[3],0.631 µM (active)
same,outcome,[16],inactive
same,outcome,[17],inactive
Nc1ccc(N=Nc2ccccc2)cc1,AC50,[4],3.16 µM (active)
same,AC50,[2],50 µM (active)
same,outcome,[3],inactive
Clc1ccc(C(c2ccc(Cl)cc2)C(Cl)(Cl)Cl)cc1,outcome,[13],inactive
same,AC50,[18],41.7 µM (active)
same,AC50,[14],1.95 µM (active)
same,AC50,[15],4.09 µM (active)
same,AC50,[2],8.63 µM (active)
same,outcome,[3],inactive
same,AC50,[16],1.31 µM (active)
same,AC50,[17],17.6 µM (active)
Oc1ccccc1Cl,outcome,[4],inactive
C[C@]12C=CC3=C4CCC(=O)C=C4CC[C@H]3[C@@H]1CC[C@@H]2O,outcome,[4],inactive
same,AC50,[12],0.00303 µM (active)
same,AC50,[19],0.0124 µM (active)
same,AC50,[13],0.0325 µM (active)
same,outcome,[18],inactive
same,outcome,[14],inactive
same,outcome,[3],inactive
same,outcome,[16],inactive
same,outcome,[17],inactive
